Data taken from PubChem BioAssay (Tox21).
Results filed as inconclusive are left out. Active and inactive are the calls of the source. Unless noted, calls come from the whole dose curve; as a rule, active = well fitted curve in the direction sought with a large enough effect in the repeat runs; inconclusive = weak or mixed curves; inactive = no such curve, though single readings can be large; an effect the other way counts as inactive or inconclusive.

Assays:
[1] = target: Thyrotropin receptor (Homo sapiens) (UniProt P16473); experiment: qHTS assay to identify small molecule antagonists of the thyroid stimulating hormone receptor (TSHR) signaling pathway (AID 1259385; calls by dose curve; note: nearly all actives have a fitted effect of over 20% in size)
Summary of the method: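 Antagonist mode: compound-treated TSHR-expressing HEK293 cells were stimulated with 1.5 ng/mL TSH (final) in presence of Ro20-1724 for 30 min at RT. HTRF cAMP detection after 1 h; each compound tested at 15 concentrations, triplicate.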

[2] = qHTS assay to identify small molecule agonists of the estrogen receptor alpha (ER-alpha) signaling pathway in the presence of an antagonist - cell viability counter screen (AID 1259386);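 note: series mostly up to about 92 µM; cells exposed to compounds for 22 h at 37 °C before the viability read; nearly all actives have a fitted effect of over 30% in size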
Summary of the method: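 Read-out: CellTiter-Fluor fluorescence after 1hr reagent incubation, measured in the same wells as the luciferase readout. VM7Luc4E2 cells were exposed to 15 compound concentrations with 10.0nM ICI-182,780 for 22hr at 37C.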

[3] = target: Progesterone receptor (Homo sapiens) (UniProt P06401); experiment: qHTS assay to identify small molecule agonists of the progesterone receptor (PR) signaling pathway (AID 1346784; calls by dose curve; note: nearly all actives have a fitted effect of over 30% in size; note: potency is the fitted concentration of half-maximal effect)
Summary of the method: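 Using charcoal-stripped serum (2%) to limit endogenous steroids, PR-UAS-bla HEK 293T cells received compounds for 16 hr at 37C after 6 hr plating; beta-lactamase FRET fluorescence was recorded following 2 hr substrate loading at room temperature.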

[4] = target: Progesterone receptor (Homo sapiens) (UniProt P06401); experiment: qHTS assay to identify small molecule antagonists of the progesterone receptor (PR) signaling pathway (AID 1346795; active = well fitted inhibition curve with a large enough effect in the signal ratio in the repeat runs, not every such curve was filed as active; the % refers to the signal ratio)
Summary of the method: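 Inhibition of R5020-induced (1 nM final) beta-lactamase reporter signal in PR-UAS-bla HEK293T cells was scored by FRET fluorescence after overnight (16 hr) compound treatment.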

[5] = qHTS assay to identify small molecule antagonists of the progesterone receptor (PR) signaling pathway - cell viability counter screen (AID 1346798); note: series mostly up to about 92 µM; nearly all actives have a fitted effect of over 50% in size
Summary of the method: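 ATP content as viability readout: CellTiter-Glo luminescence, 30 min room temperature, in PR-UAS-bla HEK293T cells after 16 hr compound/R5020 treatment at 37C and 5% CO2.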

[6] = qHTS assay to identify small molecule agonists of the progesterone receptor (PR) signaling pathway - cell viability counter screen (AID 1346799; calls by dose curve; note: nearly all actives have a fitted effect of over 45% in size)
Summary of the method: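 Cytotoxicity in PR-bla HEK293T cells: 16 h compound, 37C; CellTiter-Glo added post-FRET read; luminescence after 30 min RT.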

[7] = qHTS assay to identify small molecule antagonists of the TGF-beta/Smad signaling pathway - cell viability counter screen (AID 1346824); note: nearly all actives have a fitted effect of over 50% in size
Summary of the method: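 Cytotoxicity counter-screen run in the same wells as the beta-lactamase Smad reporter read: CellTiter-Glo luminescence after 30 min at room temperature. HEK 293T SBE-bla cells had 5 hr compound exposure at 37 C with TGF-beta1 (0.25 ng/mL stock).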

[8] = qHTS assay to identify small molecule agonists of the TGF-beta/Smad signaling pathway (AID 1346859; active = well fitted activation curve with a large enough effect in the signal ratio in the repeat runs, not every such curve was filed as active; the % refers to the signal ratio; note: series mostly up to about 77 µM)
Summary of the method: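 Stable Smad binding element-beta-lactamase HEK 293T cells; 5 hr compound exposure at 37 C under 5% CO2; 2 hr room-temperature substrate step; fluorescence excited at 405 nm, collected at 460 nm and 530 nm.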

[9] = target: Thyrotropin-releasing hormone receptor (Homo sapiens) (UniProt P34981); experiment: qHTS assay to identify small molecule antagonists of the thyrotropin-releasing hormone receptor (TRHR) signaling pathway (AID 1346877; active = well fitted inhibition curve with a large enough effect in the repeat runs, not every such curve was filed as active; note: series mostly up to about 51 µM)
Summary of the method: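 HEK293/TRHR cells, 18 h, 37 °C; Ca2+ dye 2 h; cpd 5 min RT; TRH 1 nM final; fluorescence read 3 min, 1 s intervals; 15 concs, triplicate.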

[10] = target: Thyrotropin-releasing hormone receptor (Homo sapiens) (UniProt P34981); experiment: qHTS assay to identify small molecule agonists of the thyrotropin-releasing hormone receptor (TRHR) signaling pathway (AID 1346891; calls by dose curve;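 note: HEK293 cells expressing TRHR with calcium dye readout; series mostly up to about 58 µM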)
Summary of the method: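 In 1536-format, 1500 TRHR-Hek293 cells per well grew 18 h, took up calcium dye for 2 h at 37 °C, received compound, and were read kinetically; 15-point titrations, triplicates.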

[11] = Human pregnane X receptor (PXR) small molecule agonists, qHTS cell viability counter screen (AID 1346977); note: nearly all actives have a fitted effect of over 50% in size
Summary of the method: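 Readout is CellTiter-Fluor fluorescence from PXR-Luc HepG2 cells. Plated cells rested 5hr, then were treated with compounds for 24hr at 37C and 5% CO2, with reagent present during the last hour.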

[12] = Caspase-3/7 induction in HepG2 cells by small molecules, qHTS assay (AID 1346978); note: nearly all actives have a fitted effect of over 15% in size
Summary of the method: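 Caspase-3/7 induction was measured by Caspase-Glo 3/7 luminescence (30 min, room temperature) after a 17 hr compound exposure of wild-type HepG2 cells seeded at 2,000 per well and pre-incubated 5 hr.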

[13] = Caspase-3/7 induction in CHO-K1 cells by small molecules, qHTS assay (AID 1346980); note: nearly all actives have a fitted effect of over 15% in size
Summary of the method: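 Luminescent Caspase-Glo 3/7 read (30min, room temperature) quantified apoptosis induction. Cells were wild-type CHO-K1, treated with compound for 17hr at 37 C and 5% CO2.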

[14] = Caspase-3/7 induction in HepG2 cells by small molecules, qHTS cell viability counter screen (AID 1346981); note: series mostly up to about 92 µM; nearly all actives have a fitted effect of over 30% in size
Summary of the method: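 Fluorescence read-out of live-cell protease activity (CellTiter-Fluor) after 1 hr with reagent. This was measured in the same wells as the caspase-3/7 luminescence, on HepG2 cells exposed to DMSO-dissolved compounds for 16 hr at 37 C.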

[15] = target: Nuclear receptor subfamily 1 group I member 2 (Homo sapiens) (UniProt O75469); experiment: Human pregnane X receptor (PXR) small molecule agonists, qHTS assay (AID 1346982); note: nearly all actives have a fitted effect of over 35% in size
Summary of the method: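 HepG2 PXR-Luc reporter line, 5% charcoal-stripped FBS; 5 hr pre-incubation, compound (DMSO) 24 hr at 37 C/5% CO2; ONE-Glo 30 min RT; luminescence read-out.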

[16] = target: Nuclear receptor subfamily 1 group I member 2 (Rattus norvegicus) (UniProt Q9R1A7); experiment: Rat pregnane X receptor (rPXR) activation by small molecules, qHTS assay (AID 1346983); details: rPXR luciferase reporter cells, One-Glo luminescence, 24 h; active compounds read high; note: nearly all actives have a fitted effect of over 20% in size
Summary of the method: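 Luminescent readout (One-Glo luciferase, 30 min room temperature) followed 24 hr compound treatment at 37 C of rPXR cells plated 2,000 per well and preincubated 5hr; qHTS format with compounds delivered in DMSO.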

[17] = target: Nuclear receptor subfamily 1 group I member 2 (Homo sapiens) (UniProt O75469); experiment: CYP3A4 induction through human pregnane X receptor (PXR) by small molecules, qHTS assay (AID 1346984); note: nearly all actives have a fitted effect of over 40% in size
Summary of the method: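 HepG2-derived DPX-2 line carrying PXR plus a CYP3A4-promoter luciferase reporter; cells plated 5 hr, compound-exposed 24 hr at 37C. CYP3A4 activity probed with 3uM (final) Luciferin-IPA for 3hr, then luciferase read after One-Glo.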

[18] = target: Nuclear receptor subfamily 1 group I member 2 (Homo sapiens) (UniProt O75469); experiment: Human pregnane X receptor (PXR) activation by small molecules, qHTS assay (AID 1346985); note: nearly all actives have a fitted effect of over 40% in size
Summary of the method: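 DPX-2 cells (HepG2 co-transfected with a PXR response element and a CYP3A4-promoter luciferase construct) were seeded at 2,000 per well, rested 5 hr at 37C, then exposed to DMSO-dissolved compounds for 24 hr. Activation was read as luciferase luminescence.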

[19] = qHTS assay to identify small molecule agonists of the TGF-beta/Smad signaling pathway - cell viability counter screen (AID 1346829); note: top concentration of the series differs between compounds; nearly all actives have a fitted effect of over 45% in size
Summary of the method: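 Here the cytotoxicity of library compounds is measured in SBE-bla HEK 293T cells treated for 5 hr, using CellTiter-Glo added to wells already read for the beta-lactamase reporter.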

[20] = Caspase-3/7 induction in CHO-K1 cells by small molecules, qHTS cell viability counter screen (AID 1346979); note: nearly all actives have a fitted effect of over 35% in size
Summary of the method: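 To flag cytotoxic compounds, treated CHO-K1 wild-type cells were given CellTiter-Fluor at 16hr and read fluorescently after 1hr at 37C; the caspase-3/7 luminescence was measured in these same wells.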
% is set by controls: 0 for no effect and ±100 for the full control effect.

Chain of Thyrotropin-releasing hormone receptor (Homo sapiens) (P34981 whole entry, looked up): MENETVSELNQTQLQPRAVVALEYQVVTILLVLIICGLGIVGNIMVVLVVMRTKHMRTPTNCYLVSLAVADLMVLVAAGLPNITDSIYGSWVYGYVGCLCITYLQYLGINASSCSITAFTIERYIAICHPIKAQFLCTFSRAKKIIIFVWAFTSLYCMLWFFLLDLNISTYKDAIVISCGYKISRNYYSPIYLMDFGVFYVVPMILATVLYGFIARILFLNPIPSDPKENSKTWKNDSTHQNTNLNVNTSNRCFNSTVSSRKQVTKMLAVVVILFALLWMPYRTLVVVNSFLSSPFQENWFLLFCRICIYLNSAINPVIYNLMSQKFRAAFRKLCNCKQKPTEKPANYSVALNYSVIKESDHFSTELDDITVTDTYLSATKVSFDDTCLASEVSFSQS
Chain of Progesterone receptor (Homo sapiens) (P06401 whole entry, looked up): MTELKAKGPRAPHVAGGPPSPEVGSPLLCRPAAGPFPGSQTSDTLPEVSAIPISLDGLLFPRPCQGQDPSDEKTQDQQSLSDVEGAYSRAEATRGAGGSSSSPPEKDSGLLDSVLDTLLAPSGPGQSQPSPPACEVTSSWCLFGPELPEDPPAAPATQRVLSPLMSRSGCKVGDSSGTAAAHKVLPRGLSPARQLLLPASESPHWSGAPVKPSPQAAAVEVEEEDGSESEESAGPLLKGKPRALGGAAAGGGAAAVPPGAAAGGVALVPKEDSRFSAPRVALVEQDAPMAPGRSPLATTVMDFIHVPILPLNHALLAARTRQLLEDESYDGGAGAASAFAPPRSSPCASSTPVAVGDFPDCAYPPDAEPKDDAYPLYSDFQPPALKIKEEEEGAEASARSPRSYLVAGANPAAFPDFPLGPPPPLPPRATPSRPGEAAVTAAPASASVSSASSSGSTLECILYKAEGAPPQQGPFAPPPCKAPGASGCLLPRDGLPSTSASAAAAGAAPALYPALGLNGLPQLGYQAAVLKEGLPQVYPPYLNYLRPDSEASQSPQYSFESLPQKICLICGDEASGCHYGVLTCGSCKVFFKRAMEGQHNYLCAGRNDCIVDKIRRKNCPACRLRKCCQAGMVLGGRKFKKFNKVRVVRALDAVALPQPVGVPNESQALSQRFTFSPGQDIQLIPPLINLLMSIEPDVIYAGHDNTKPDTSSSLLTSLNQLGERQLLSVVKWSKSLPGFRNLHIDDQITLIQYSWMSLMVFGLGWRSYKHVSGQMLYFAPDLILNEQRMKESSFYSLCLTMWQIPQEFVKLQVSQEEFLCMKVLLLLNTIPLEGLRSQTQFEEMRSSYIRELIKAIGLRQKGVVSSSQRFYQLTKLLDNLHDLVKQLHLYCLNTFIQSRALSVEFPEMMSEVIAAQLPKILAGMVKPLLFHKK
Chain of Nuclear receptor subfamily 1 group I member 2 (Homo sapiens) (O75469 whole entry, looked up): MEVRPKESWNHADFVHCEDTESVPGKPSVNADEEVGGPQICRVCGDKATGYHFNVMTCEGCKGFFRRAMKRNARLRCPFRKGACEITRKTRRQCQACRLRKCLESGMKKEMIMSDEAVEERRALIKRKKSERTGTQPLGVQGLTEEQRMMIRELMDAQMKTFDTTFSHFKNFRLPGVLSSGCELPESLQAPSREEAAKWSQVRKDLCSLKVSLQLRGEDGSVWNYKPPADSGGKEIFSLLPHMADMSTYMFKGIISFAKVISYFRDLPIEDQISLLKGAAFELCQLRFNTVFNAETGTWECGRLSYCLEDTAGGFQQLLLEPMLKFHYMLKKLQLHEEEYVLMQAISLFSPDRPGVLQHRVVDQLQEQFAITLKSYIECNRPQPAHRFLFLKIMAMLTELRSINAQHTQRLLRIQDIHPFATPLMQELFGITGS
Chain of Thyrotropin receptor (Homo sapiens) (P16473 whole entry, looked up): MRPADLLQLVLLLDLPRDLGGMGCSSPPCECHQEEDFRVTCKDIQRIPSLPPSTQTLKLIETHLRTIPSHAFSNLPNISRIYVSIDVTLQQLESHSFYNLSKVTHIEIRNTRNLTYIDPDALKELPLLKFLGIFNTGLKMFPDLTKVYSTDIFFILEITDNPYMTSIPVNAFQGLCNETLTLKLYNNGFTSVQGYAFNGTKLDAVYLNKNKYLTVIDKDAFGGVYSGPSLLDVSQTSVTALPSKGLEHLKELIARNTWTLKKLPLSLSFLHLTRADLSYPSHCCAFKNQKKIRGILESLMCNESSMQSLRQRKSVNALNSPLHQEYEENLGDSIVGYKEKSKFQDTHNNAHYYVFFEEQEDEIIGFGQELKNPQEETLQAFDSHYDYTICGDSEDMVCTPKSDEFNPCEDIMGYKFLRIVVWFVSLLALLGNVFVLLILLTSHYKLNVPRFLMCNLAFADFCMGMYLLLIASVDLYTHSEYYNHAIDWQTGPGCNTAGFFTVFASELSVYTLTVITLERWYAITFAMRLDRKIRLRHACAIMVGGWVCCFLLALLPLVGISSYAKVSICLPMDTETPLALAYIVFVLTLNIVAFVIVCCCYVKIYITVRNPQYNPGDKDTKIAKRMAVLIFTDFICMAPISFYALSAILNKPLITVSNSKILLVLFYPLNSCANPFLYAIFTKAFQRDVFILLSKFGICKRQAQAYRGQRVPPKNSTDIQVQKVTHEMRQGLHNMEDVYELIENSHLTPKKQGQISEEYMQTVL
Chain of Nuclear receptor subfamily 1 group I member 2 (Rattus norvegicus) (Q9R1A7 whole entry, looked up): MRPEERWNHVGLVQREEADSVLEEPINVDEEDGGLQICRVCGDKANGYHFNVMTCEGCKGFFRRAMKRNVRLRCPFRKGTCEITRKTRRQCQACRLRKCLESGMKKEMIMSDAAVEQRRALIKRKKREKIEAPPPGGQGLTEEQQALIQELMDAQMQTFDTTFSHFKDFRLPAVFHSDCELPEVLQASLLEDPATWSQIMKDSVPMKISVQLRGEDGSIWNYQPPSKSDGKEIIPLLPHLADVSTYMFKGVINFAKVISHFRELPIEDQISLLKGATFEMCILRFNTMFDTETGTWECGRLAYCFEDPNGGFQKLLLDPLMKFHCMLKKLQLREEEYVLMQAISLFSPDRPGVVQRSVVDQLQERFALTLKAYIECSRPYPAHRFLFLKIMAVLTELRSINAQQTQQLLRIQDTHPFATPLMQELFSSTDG

Cc1nc2n(c(=O)c1CCN1CCC(c3noc4cc(F)ccc34)CC1)CCC[C@H]2O
inactive: activity change, negative = inhibition [1] -7.26% [at 19 µM] | activity change, negative = cytotoxicity [2] -2.18% [at 19 µM] | activation [3] -1.98% [at 19 µM] | activity change, negative = inhibition [4] 1.27% [at 18.9 µM] | activity change, negative = cytotoxicity [5] -12.9% [at 18.9 µM] | activity change, negative = cytotoxicity [6] -13.8% [at 19 µM] | viability change, negative = cytotoxic [7] 1.49% [at 15.8 µM] | activation [8] 0.469% [at 15.8 µM] | activity, negative = inhibition [9] -5.29% [at 10.5 µM] | activation [10] -0.0294% [at 11.8 µM] | activity change, negative = cytotoxicity [11] -2.46% [at 19 µM] | caspase activation [12] 0.536% [at 19 µM] | caspase-3/7 activation [13] 0.349% [at 19 µM] | activity change, negative = cytotoxicity [14] 0.92% [at 19 µM] | activation [15] 13.9% [at 19 µM]

Cc1cccc(C)c1NC(=O)c1ccccc1C(=O)O
inactive: outcome [1] | Potency [2] | Potency [3] | Potency [4] | Potency [5] | Potency [6] | outcome [7] | outcome [8] | outcome [9] | outcome [10] | Potency [11] | Potency [12] | outcome [13] | Potency [14] | Potency [15] | max activation [16] -1.88% | Potency [17] | Potency [18]

Nc1cccc(O)c1
inactive: outcome [1] | Potency [2] | Potency [3] | Potency [4] | Potency [5] | Potency [6] | outcome [19] | outcome [8] | outcome [9] | outcome [10] | Potency [11] | Potency [12] | outcome [13] | Potency [14] | Potency [15]

CC(C)CC(C)CC(C)CC(C)COC(=O)c1ccccc1C(=O)OCC(C)CC(C)CC(C)CC(C)C (centres undefined)
inactive: outcome [1] | Potency [2] | Potency [3] | Potency [4] | Potency [5] | Potency [6] | outcome [19] | outcome [8] | outcome [9] | outcome [10] | Potency [11] | outcome [13] | Potency [14] | Potency [15]

CC(=O)Nc1cccc(C)c1
inactive: outcome [1] | Potency [2] | Potency [3] | Potency [4] | Potency [5] | Potency [6] | outcome [7] | outcome [19] | outcome [8] | Potency [11] | Potency [12] | Potency [20] | outcome [13] | Potency [14] | Potency [15]

O=S(=O)(O)c1ccc2cc(O)c(S(=O)(=O)O)cc2c1
inactive: outcome [1] | Potency [2] | Potency [3] | Potency [4] | Potency [5] | Potency [6] | outcome [7] | outcome [19] | outcome [8] | Potency [11] | Potency [20] | outcome [13] | Potency [14]

N[C@@H](CCC(=O)N[C@@H](CS)C(=O)NCC(=O)O)C(=O)O
inactive: activity change, negative = inhibition [1] 6.72% [at 19 µM] | activity change, negative = cytotoxicity [2] 5.49% [at 19 µM] | activation [3] -0.471% [at 19 µM] | activity change, negative = inhibition [4] 1.1% [at 18.9 µM] | activity change, negative = cytotoxicity [5] 2.33% [at 18.9 µM] | activity change, negative = cytotoxicity [6] 3.29% [at 19 µM] | viability change, negative = cytotoxic [7] 18.5% [at 15.8 µM] | activity change, negative = cytotoxicity [19] 1.41% [at 15.8 µM] | activation [8] 1.79% [at 15.8 µM] | activity change, negative = cytotoxicity [11] 1.19% [at 19 µM] | caspase activation [12] -1.46% [at 19 µM] | activity change, negative = cytotoxicity [20] 5.61% [at 19 µM] | caspase-3/7 activation [13] -0.229% [at 19 µM] | activity change, negative = cytotoxicity [14] -0.0408% [at 19 µM]

CCCCCCCC/C=C\CCCCCCCC(=O)OCCCC
inactive: activity change, negative = inhibition [1] 2.54% [at 19 µM] | activity change, negative = cytotoxicity [2] -4.95% [at 19 µM] | activity change, negative = inhibition [4] -2.42% [at 18.9 µM] | activity change, negative = cytotoxicity [5] 0.852% [at 18.9 µM] | activity change, negative = cytotoxicity [6] 0% [at 19 µM] | viability change, negative = cytotoxic [7] 2.1% [at 15.8 µM] | activity change, negative = cytotoxicity [19] 0.118% [at 15.8 µM] | activation [8] -1.96% [at 15.8 µM] | activation [10] 0.159% [at 11.8 µM] | caspase activation [12] 0.919% [at 19 µM] | caspase-3/7 activation [13] -0.343% [at 19 µM] | activity change, negative = cytotoxicity [14] 2.37% [at 19 µM] | activation [15] 3.05% [at 19 µM]
active: Potency [3] 1240 nM

CC(C)c1ccc2cc(C(C)C)ccc2c1
inactive: outcome [1] | Potency [2] | Potency [3] | Potency [4] | Potency [5] | Potency [6] | outcome [7] | outcome [19] | outcome [8] | outcome [10] | Potency [11] | Potency [20] | Potency [14]

O=C(OCc1ccccc1)C(=O)OCc1ccccc1
inactive: outcome [1] | Potency [2] | Potency [3] | Potency [5] | Potency [6] | outcome [7] | outcome [19] | outcome [8] | Potency [11] | Potency [20] | outcome [13] | Potency [14]

COP(=O)(OC)OC(c1ccc(Cl)cc1)P(=O)(OC)OC (centres undefined)
inactive: outcome [1] | Potency [2] | Potency [3] | Potency [5] | Potency [6] | outcome [7] | outcome [19] | outcome [8] | outcome [9] | outcome [10] | Potency [11] | Potency [12] | Potency [20] | outcome [13] | Potency [14] | Potency [15] | Potency [17] | Potency [18]

CN(CCOc1ccc(NS(C)(=O)=O)cc1)CCc1ccc(NS(C)(=O)=O)cc1
inactive: outcome [1] | Potency [2] | Potency [3] | Potency [4] | Potency [5] | Potency [6] | outcome [8] | Potency [11] | Potency [20] | outcome [13] | Potency [14] | Potency [15] | Potency [17]

COc1ccc(C2CNC(=O)C2)cc1OC1CCCC1 (centres undefined)
inactive: outcome [1] | Potency [2] | Potency [3] | Potency [4] | Potency [5] | outcome [7] | outcome [19] | outcome [8] | outcome [9] | outcome [10] | Potency [11] | Potency [12] | Potency [20] | outcome [13] | Potency [14]
